Laboratory results from PubChem BioAssay (NCI).
The panel holds about 83,000 compounds, 20% with a hit somewhere; the sample as a whole holds those more often.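 In brief: 96-well plates, 48 h treatment, single concentration, percent growth endpoint.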 Values without a mark were called inactive. Calls of active or inactive are those of the source. The calls were made as follows: active = growth percent below 10; inactive = the rest.

These compounds were tested on MDA-MB-468 breast (assay: NCI-60 one-dose screen, 48 h (100 = growth as untreated, 0 = no growth, -100 = all killed)). Settings: 10 µM unless noted.

Compound	growth
CCCCCn1ncc(-c2c(O)c(O)cc3c(O)c(-c4c(C)cc5c(-c6cnn(CCCCC)n6)c(O)c(O)cc5c4O)c(C)cc23)n1	-2.7% (active)
Cc1c(Cl)cccc1C(=O)Nc1nc2c(s1)CN(C(=O)c1ccc(C(F)(F)F)cc1)CC2	17.7%
COc1ccc2c(c1)NC(=O)CN2c1nc(NC2CC2)nc2ccccc12	8.4% (active)
CC(=O)Nc1ccc(S(=O)(=O)NC2CCCCC2)cc1	93.9%
COc1cccc(/C=C/C(=O)c2cc3c(N)c(C(=O)Nc4ccccc4)sc3nc2C)c1	15.3%
CCCC(=O)NC(c1cccnc1)c1cc(C(C)(C)C)c2cccnc2c1O (stereo not drawn)	-20.4% (active)
O=S(=O)(c1ccccc1)n1cc2c(c1-c1ccccc1)CCc1sc(Nc3ccccc3)nc1-2	73.3%
O=c1n(CC2CO2)c(=O)n(CC2CO2)c(=O)n1CC1CO1 (stereo not drawn)	56.7%
CCCCn1c(C(=O)c2c[nH]c3ccccc23)n[nH]c1=S	109%
COc1ccc(-c2c(C(=O)NS(C)(=O)=O)n(Cc3cccc(C(F)(F)F)c3)c3ccccc23)cc1	86.6%
C=C(C)[C@@H]1CC[C@]2(C(=O)N3CCNCC3)CC[C@]3(C)[C@H](CC[C@@H]4[C@@]5(C)C/C(=C/c6ccncc6)C(=O)C(C)(C)[C@@H]5CC[C@]43C)[C@@H]12	95%
Cc1ccc2[nH]c(=S)[nH]c(=O)c2c1	102%
COc1cccc(CCC(=O)c2cc3c(N)c(C(=O)Nc4cccc(Cl)c4C)sc3nc2C)c1	15.1%
